These results are taken from PubChem BioAssay (NCI).

The structures appear in SMILES notation. Compounds without any hit were thinned out: in the full panel of roughly 83,000, 20% have a hit.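 Step 1: grow cells in 96-well plates. Step 2: add test compound at a single concentration. Step 3: incubate 48 h. Step 4: record percent growth.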 Unmarked numbers belong to inactive results. The source made the active and inactive calls. Rule for the calls: active = growth percent below 10; inactive = the rest.

What all share (assay): NCI-60 one-dose screen, 48 h (100 = growth as untreated, 0 = no growth, -100 = all killed)
The test system of one test is T-47D breast. The conditions noted are these: 10 µM.
For another test, the system named is BT-549 breast. To be noted: 10 µM.
For the next test, the system named is MDA-MB-435 melanoma. To be noted: 10 µM.
The next test has as its system SW-620 colon. The conditions noted are these: 10 µM.
The subject of another test is MCF7 breast. To be noted: 10 µM unless noted.
The subject of the next test is HCT-116 colon. The conditions noted are these: 10 µM.
The test system of a further test is HCC-2998 colon. To be noted: 10 µM.
The test system of another test is KM12 colon. The conditions noted are these: 10 µM.

As for `c1ccc(CN2COc3c(ccc4c3OCN(Cc3ccccc3)C4)C2)cc1`, the growth is 13.1% in the test with T-47D breast; 12.6% with BT-549 breast; 22.1% with MDA-MB-435 melanoma; 29.8% in the test with SW-620 colon; 28.5% in the test with MCF7 breast; 22% with HCT-116 colon. The growth with HCC-2998 colon is -14.5% (active); with KM12 colon it was 25.3%.

For the compound `COc1ccc(/C(C#N)=C2C=C/C(=N/O)c3ccccc3\2)cc1`, the growth is 64.8% in the test with T-47D breast; 31% with BT-549 breast; -57% (active) with MDA-MB-435 melanoma; 20.1% in the test with SW-620 colon; 13.1% in the test with MCF7 breast; 5.12% (active) in the test on HCT-116 colon. Also, the growth was -11.4% (active) in the test with HCC-2998 colon and 3.23% (active) with KM12 colon.

`O=c1cc2oc3cc(O)c(O)cc3c(-c3ccccc3O)c-2cc1O`: the growth with T-47D breast is 70.8%; with BT-549 breast it was 77.7%; in the test with MDA-MB-435 melanoma, 68.9%; with SW-620 colon, 89.3%; in the test on MCF7 breast it was 75.8%; in the test on HCT-116 colon, 59.2%. Besides, the growth was 94.7% with HCC-2998 colon and 92.7% in the test on KM12 colon.

In the case of `CC(C)C(C#N)(C(C)C)C(C)C`, the growth was 104% in the test with T-47D breast; 102% with BT-549 breast; 96.3% in the test with MDA-MB-435 melanoma; 101% in the test with SW-620 colon; 97.7% in the test with MCF7 breast; 103% in the test with HCT-116 colon. Besides, the growth is 110% in the test with HCC-2998 colon and 103% with KM12 colon.

As for `C=CCOC(=O)C(=O)OCC=C`, the growth is 93.9% in the test on T-47D breast; 101% in the test with BT-549 breast; 120% in the test on MDA-MB-435 melanoma; 103% in the test with SW-620 colon; 101% in the test with MCF7 breast; 101% with HCT-116 colon. Also, the results for the growth with HCC-2998 colon and in the test on KM12 colon were 107% and 102%, respectively.

As for `CC(CN1CCCCC1)NC(=O)c1scnc1-c1ccccc1` (stereo not given), the growth in the test with T-47D breast is 98.7%; in the test with BT-549 breast, 101%; in the test with MDA-MB-435 melanoma, 101%; in the test on SW-620 colon, 106%; in the test with MCF7 breast, 103%; with HCT-116 colon, 93.8%. The growth in the test with HCC-2998 colon is 96.8%; in the test on KM12 colon, 106%.

As to `N#C/C(=C\c1cc(O)c(O)c(O)c1)C(N)=O`, the growth in the test on T-47D breast was 110%; with BT-549 breast it was 96.5%; with MDA-MB-435 melanoma, 89.4%; in the test with SW-620 colon, 116%; in the test on MCF7 breast it was 100%; with HCT-116 colon it was 92.8%. The figures for the growth in the test on HCC-2998 colon and with KM12 colon were 98.3% and 103%, respectively.

Take `NC(N)=Nc1cc2ccccc2c2ccccc12`: the growth was 88.1% with T-47D breast; 81.2% in the test with BT-549 breast; 84.8% in the test on MDA-MB-435 melanoma; 76.6% in the test with SW-620 colon; 81% with MCF7 breast; 65.9% in the test with HCT-116 colon. Also, the growth in the test with HCC-2998 colon is 95.4%; with KM12 colon, 81%.

Consider `CC[N+](C)(CC)CCO`, for which the growth was 93.4% with T-47D breast; 99.9% with BT-549 breast; 100% in the test with MDA-MB-435 melanoma; 100% in the test with SW-620 colon; 103% in the test on MCF7 breast; 105% in the test with HCT-116 colon. In addition, the results for the growth in the test on HCC-2998 colon and in the test with KM12 colon were 102% and 110%, respectively.

For the compound `Cc1ccncc1C(N)=O`, the growth is 84.5% in the test on T-47D breast; 111% in the test with BT-549 breast; 118% with MDA-MB-435 melanoma; 98.4% with SW-620 colon; 96% in the test with MCF7 breast; 94.5% in the test on HCT-116 colon. For the same compound, the growth is 124% with HCC-2998 colon and 90.1% in the test with KM12 colon.

Regarding `CN(C)c1ccc(S(=O)(=O)O)cc1`, the growth with T-47D breast is 87.6%; with BT-549 breast it was 98.6%; with MDA-MB-435 melanoma, 110%; with SW-620 colon it was 111%; in the test on MCF7 breast it was 99.8%; in the test with HCT-116 colon, 96%. Further, the growth is 103% in the test with HCC-2998 colon and 104% in the test on KM12 colon.

For `O=C(Nc1cc(-c2ccccc2)[nH]n1)c1ccc(Cl)cc1`, the growth is 74.1% in the test with T-47D breast; 83.5% with BT-549 breast; 86.4% in the test on MDA-MB-435 melanoma; 86.1% with SW-620 colon; 87.6% in the test on MCF7 breast; 72.3% with HCT-116 colon. Besides, the figures for the growth in the test on HCC-2998 colon and in the test with KM12 colon were 100% and 48.6%, respectively.

For the compound `OCC(O)C(O)C(O)C(O)/C=N/O` (stereo not given), the growth in the test with T-47D breast is 87.4%; in the test with BT-549 breast it was 91.5%; with MDA-MB-435 melanoma, 108%; in the test with SW-620 colon, 99.6%; in the test on MCF7 breast, 96.3%; with HCT-116 colon, 91.3%. Further, the growth was 102% with HCC-2998 colon and 101% with KM12 colon.

Take `CCCCC1(CC)COC(CCC)OC1` (stereo not given): the growth in the test on T-47D breast was 104%; in the test on BT-549 breast it was 106%; in the test with MDA-MB-435 melanoma, 118%; in the test on SW-620 colon it was 110%; in the test with MCF7 breast, 96.6%; with HCT-116 colon it was 98.8%. The growth was 98.1% in the test with HCC-2998 colon and 104% in the test on KM12 colon.

For `COc1cc2cc(c1Cl)N(C)C(=O)C[C@H](OC(=O)[C@H](C)N(C)C(C)=O)[C@]1(C)O[C@H]1[C@H](C)[C@@H]1C[C@@](O)(NC(=O)O1)[C@H](OC)C=C/C=C(\C)C2`, the growth in the test with T-47D breast was 74.6%; in the test with BT-549 breast, -21% (active); in the test with MDA-MB-435 melanoma it was -53.3% (active); in the test on SW-620 colon it was 26.5%; in the test on MCF7 breast it was 14.2%; with HCT-116 colon, -18.6% (active). Further, the growth was -32% (active) in the test on HCC-2998 colon and -42.3% (active) in the test with KM12 colon.

For the compound `O=c1[nH][nH]c(=O)c2cc([N+](=O)[O-])ccc12`, the growth in the test on T-47D breast is 96.1%; in the test with BT-549 breast, 106%; in the test on MDA-MB-435 melanoma it was 109%; in the test with SW-620 colon, 101%; with MCF7 breast, 99.8%; with HCT-116 colon, 101%. Also, the growth with HCC-2998 colon was 99.6%; in the test with KM12 colon, 106%.

Consider `CC(=O)c1ccc2c(ccc3ccccc32)c1`, for which the growth with T-47D breast is 98.9%; in the test with BT-549 breast, 98.1%; with MDA-MB-435 melanoma, 96.3%; with SW-620 colon, 99.7%; with MCF7 breast, 96.3%; in the test with HCT-116 colon it was 90.3%. Further, the figures for the growth in the test with HCC-2998 colon and with KM12 colon were 109% and 106%, respectively.

As for `Cc1cc(/C=C/c2ccc3cc(N(C)C)ccc3[n+]2C)c(C)n1-c1ccccc1`, the growth in the test with T-47D breast is -47.3% (active); with BT-549 breast it was -52.2% (active); with MDA-MB-435 melanoma it was -49.8% (active); in the test on SW-620 colon, 7.4% (active); in the test on MCF7 breast, -11.6% (active); with HCT-116 colon, -10.3% (active). Also, the growth in the test on HCC-2998 colon is 0.715% (active); with KM12 colon it was -62.1% (active).

In the case of `COC(=O)/C=C\C(=O)OC`, the growth in the test on T-47D breast was 113%; in the test with BT-549 breast, 99.7%; in the test on MDA-MB-435 melanoma, 115%; in the test with SW-620 colon, 105%; in the test on MCF7 breast it was 103%; with HCT-116 colon, 108%. Further, the growth was 103% in the test on HCC-2998 colon and 113% in the test with KM12 colon.

On to `COc1cc(/C=C(\C#N)C(=O)c2ccccc2)ccc1OCc1ccccc1`, for which the growth in the test with T-47D breast was 105%; in the test with BT-549 breast, 94.9%; in the test with MDA-MB-435 melanoma it was 101%; in the test on SW-620 colon, 99.4%; in the test on MCF7 breast, 96.6%; in the test with HCT-116 colon, 104%. Moreover, the growth in the test with HCC-2998 colon is 89.8%; in the test on KM12 colon, 99.1%.

Regarding `Oc1ccccc1-c1nnco1`, the growth is 82% with T-47D breast; 77.5% with BT-549 breast; 91.5% with MDA-MB-435 melanoma; 98.3% with SW-620 colon; 102% in the test with MCF7 breast; 106% with HCT-116 colon. For the same compound, the growth in the test on HCC-2998 colon is 104%; in the test with KM12 colon it was 100%.

Consider `CCOC(=O)CNN`, for which the growth in the test on T-47D breast is 104%; in the test on BT-549 breast it was 108%; with MDA-MB-435 melanoma, 108%; in the test with SW-620 colon it was 99.2%; in the test on MCF7 breast it was 97.9%; with HCT-116 colon it was 107%. In addition, the growth with HCC-2998 colon was 106%; with KM12 colon it was 101%.

On to `O=C(NCc1ccco1)Nc1c(Cl)cc(Cl)cc1Cl`, for which the growth in the test with T-47D breast is 88.6%; in the test with BT-549 breast it was 96.1%; in the test with MDA-MB-435 melanoma, 96.5%; in the test with SW-620 colon, 102%; in the test with MCF7 breast, 92.8%; in the test on HCT-116 colon it was 95.5%. Further, the growth in the test with HCC-2998 colon is 102%; in the test with KM12 colon, 104%.

As to `O=C(Cc1ccc(OCc2ccccc2)cc1)NCc1ccc2c(c1)OCO2`, the growth in the test with T-47D breast is 86.2%; with BT-549 breast it was 56.1%; with MDA-MB-435 melanoma, -42.4% (active); in the test on SW-620 colon, 28.1%; in the test with MCF7 breast, 44.5%; in the test with HCT-116 colon, 40.4%. Also, the growth in the test with HCC-2998 colon was 77.2%; in the test on KM12 colon it was 33.1%.

As to `O=C(CCl)N1CCN(C/C=C/c2ccccc2)CC1`, the growth with T-47D breast was 83.8%; in the test with BT-549 breast, 94%; with MDA-MB-435 melanoma, 85%; in the test on SW-620 colon, 90.3%; in the test with MCF7 breast, 62.1%; with HCT-116 colon, 68.5%. The growth in the test with HCC-2998 colon is 125%; in the test on KM12 colon it was 112%.
